Laboratory results reported in PubChem BioAssay (EPA / NIEHS).
Results filed as inconclusive are left out. Activity calls are given as the source filed them. How the source made its calls, unless noted: active means hit-call score of the fitted dose curve at least 0.9, where 1 is the maximum; inconclusive means response in the unintended direction; inactive means score below 0.9.

Legend:
[1] = Tanguay_ZF_120hpf_EYE_legacy: (Legacy) Oregon State University Tanguay Lab 120 Hour Post-fertilization zebrafish Assay for Eye Malformation (AID 2283636);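 further: binary presence or absence of eye malformation scored by brightfield in 120 hpf larvae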
Procedure, shortened: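 Dechorionated Tropical 5D zebrafish embryos, one per well from 6 hpf, static exposure to 120 hpf at 28C, 0.64% DMSO. Eye malformation scored present/absent by brightfield; dead embryos not scored.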

[2] = Tanguay_ZF_120hpf_SNOU_legacy: (Legacy) Oregon State University Tanguay Lab 120 Hour Post-fertilization zebrafish Assay for Snout Malformation (AID 2283637)
Procedure, shortened: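 Dechorionated tropical 5D wild-type zebrafish embryos exposed statically from 6 to 120 hpf at 28C, one per well, in 0.64% DMSO. Snout malformation scored as present/absent by brightfield at 120 hpf; dead embryos not scored.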

[3] = Tanguay_ZF_120hpf_JAW_legacy: (Legacy) Oregon State University Tanguay Lab 120 Hour Post-fertilization zebrafish Assay for Jaw Malformation (AID 2283638);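 on AC50: active means more embryos with jaw malformation than DMSO controls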
Procedure, shortened: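 Static waterborne exposure of dechorionated wild-type (Tropical 5D) zebrafish from 6 to 120 hpf at 28C, 0.64% DMSO vehicle; 5uM trimethyltin chloride served as positive control. Jaw morphology recorded as binary at 120 hpf.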

[4] = Tanguay_ZF_120hpf_OTIC_legacy: (Legacy) Oregon State University Tanguay Lab 120 Hour Post-fertilization zebrafish Assay for Otic Vesicle Malformation (AID 2283639)
Procedure, shortened: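 Tropical 5D wild-type zebrafish embryos statically exposed in 0.64% DMSO at 28C until 120 hpf; 5uM trimethyltin chloride as positive control. Otic vesicle malformation scored present/absent by brightfield; dead embryos not scored; gain fitted versus DMSO.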

[5] = Tanguay_ZF_120hpf_PE_legacy: (Legacy) Oregon State University Tanguay Lab 120 Hour Post-fertilization zebrafish Assay for Pericardial Edema (AID 2283640);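 on AC50: potency for increased incidence of pericardial edema versus DMSO baseline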
Procedure, shortened: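 Read-out is the presence or absence of pericardial edema at 120 hpf under brightfield, with gain of signal fitted against DMSO controls. Larvae (5D wild-type) were statically exposed at 28C with 0.64% final DMSO.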

[6] = Tanguay_ZF_120hpf_BRAI_legacy: (Legacy) Oregon State University Tanguay Lab 120 Hour Post-fertilization zebrafish Assay for Brain Malformation (AID 2283641)
Procedure, shortened: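 Brain malformation in Tropical 5D zebrafish was recorded as a binary endpoint after static compound exposure from early development to 120 hpf at 28C. Activity was analysed against DMSO as negative control.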

[7] = Tanguay_ZF_120hpf_SOMI_legacy: (Legacy) Oregon State University Tanguay Lab 120 Hour Post-fertilization zebrafish Assay for Somite Malformation (AID 2283647)
Procedure, shortened: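 5D WT zebrafish; chorion removed 4 hpf; 1 embryo/well from 6 hpf; static exposure to 120 hpf, 28C, 0.64% DMSO final. Endpoint: somite malformation, binary, brightfield. Mortality excluded.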

[8] = Tanguay_ZF_120hpf_PFIN_legacy: (Legacy) Oregon State University Tanguay Lab 120 Hour Post-fertilization zebrafish Assay for Pectoral Fin Malformation (AID 2283648);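 further: each larva judged yes or no for fin defect by brightfield with dead larvae skipped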
Procedure, shortened: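 Dechorionated Tropical 5D wild-type zebrafish embryos, one per well, statically exposed from 6 to 120 hpf at 28C with 0.64% DMSO final. Pectoral fin malformation scored present/absent by brightfield at 120 hpf; not scored in dead embryos.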

[9] = Tanguay_ZF_120hpf_CFIN_legacy: (Legacy) Oregon State University Tanguay Lab 120 Hour Post-fertilization zebrafish Assay for Caudal Fin Malformation (AID 2283649)
Procedure, shortened: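 Embryos were collected from Tropical 5D wild-type adults and dechorionated at 4 hpf. At 6 hpf each was exposed, one per well, at 0.64% DMSO and 28C. At 120 hpf fin morphology was scored; dead embryos were excluded.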

[10] = Tanguay_ZF_120hpf_PIG_legacy: (Legacy) Oregon State University Tanguay Lab 120 Hour Post-fertilization zebrafish Assay for Pigmentation Malformation (AID 2283650)
Procedure, shortened: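 Dechorionated Tropical 5D wild-type embryos, one per well from 6 hpf, statically exposed at 28C in the dark until 120 hpf, 0.64% DMSO final. Pigmentation scored present/absent by brightfield microscopy; dead embryos not scored; fitted versus DMSO.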

[11] = Tanguay_ZF_120hpf_CIRC_legacy: (Legacy) Oregon State University Tanguay Lab 120 Hour Post-fertilization zebrafish Assay for Circulatory Malformation (AID 2283651)
Procedure, shortened: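 Dechorionated wild-type 5D zebrafish embryos, one per well, statically exposed from 6 to 120 hpf at 28C with 0.64% DMSO; circulatory malformation scored present/absent by brightfield microscopy at 120 hpf, dead embryos excluded.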

[12] = Tanguay_ZF_120hpf_SWIM_legacy: (Legacy) Oregon State University Tanguay Lab 120 Hour Post-fertilization zebrafish Assay for Swim Bladder Malformation (AID 2283654);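 further: swim bladder malformation in each larva scored yes or no under brightfield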
Procedure, shortened: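 Dechorionated wild-type Tropical 5D zebrafish embryos, one per well from 6 hpf, were statically exposed at 28C until 120 hpf in 0.64% DMSO. Swim bladder malformation scored as present/absent by brightfield microscopy; not scored in dead larvae.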

[13] = Tanguay_ZF_120hpf_TRUN_legacy: (Legacy) Oregon State University Tanguay Lab 120 Hour Post-fertilization zebrafish Assay for Truncated Body (AID 2283655)
Procedure, shortened: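 5D wild-type larvae; pronase dechorionation; static exposure 6→120 hpf, 28C; DMSO 0.64% final; 5uM trimethyltin chloride positive control. Readout: presence/absence of truncated body, analyzed relative to DMSO.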

[14] = Tanguay_ZF_120hpf_NC_legacy: (Legacy) Oregon State University Tanguay Lab 120 Hour Post-fertilization zebrafish Assay for Notochord and Tail Malformation (AID 2283656)
Procedure, shortened: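 Dechorionated Tropical 5D wild-type zebrafish embryos, one per well from 6 hpf, statically exposed to 120 hpf at 28C in 0.64% DMSO final. Notochord distortion scored present/absent by brightfield; dead embryos excluded.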

[15] = read-out: Broad substrate specificity ATP-binding cassette transporter ABCG2 (Homo sapiens) (UniProt Q9UNQ0); assay: CLD_ABCG2_6hr: CellzDirect (CLD) Gene Expression Assay for ABC Transporter (ABCG2) at 6 hours (AID 2283660)
Procedure, shortened: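 Primary human hepatocytes dosed daily with chemicals at multiple concentrations (0.2% DMSO vehicle), harvested 6 h after dosing. ABCG2 mRNA induction read by quantitative nuclease protection assay (qNPA) chemiluminescence; gain of signal fitted against DMSO baseline.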

[16] = read-out: xenobiotic metabolism (CYP1A1), CYP1A1 (gene 1543); assay: CLD_CYP1A1_6hr: CellzDirect (CLD) Gene Expression Assay for xenobiotic metabolism (CYP1A1) at 6 hours (AID 2283661);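 on AC50: potency for transcript induction above DMSO vehicle baseline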
Procedure, shortened: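 Primary human hepatocytes from two donors, compound versus 0.2% DMSO vehicle. CYP1A1 mRNA measured 6 h after dosing by quantitative nuclease protection assay with chemiluminescent read-out; induction fitted relative to DMSO, cytotoxicity flagged by microscopy.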

[17] = read-out: ABC Transporter (ABCB1), ABCB1 (gene 5243); assay: CLD_ABCB1_6hr: CellzDirect (CLD) Gene Expression Assay for ABC Transporter (ABCB1) at 6 hours (AID 2283659);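 further: hits raise ABCB1 transcript above the DMSO vehicle baseline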
Procedure, shortened: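 Primary human hepatocytes (two donor preparations) dosed daily for two days with chemicals at multiple concentrations, 0.2% DMSO vehicle; harvested 6 h post-dose. ABCB1 mRNA induction quantified by qNPA chemiluminescence; gain-of-signal fitted versus DMSO.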

[18] = read-out: solute carrier (SLC10A1), SLC10A1 (gene 6554); assay: LTEA_HepaRG_SLC10A1: Life Technologies and Expression Analysis (LTEA) Assay for solute carrier (SLC10A1) using HepaRG (AID 2283657; active means hit-call score of the fitted dose curve at least 0.9, where 1 is the maximum; inactive means score below 0.9); details: mRNA level, 48 h; actives raise or lower the signal
Procedure, shortened: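 HepaRG cells (single lot) exposed 48 h in serum-free induction medium, 8-point half-log series from 100 uM top in 0.5% DMSO, duplicate. SLC10A1 mRNA by qRT-PCR normalised to ACTB, GAPDH, POLR2A; bidirectional fit versus DMSO.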

[19] = read-out: matrix metalloproteinase-1 (MMP1), MMP1 (gene 4312); assay: LTEA_HepaRG_MMP1: Life Technologies and Expression Analysis (LTEA) Assay for matrix metalloproteinase-1 (MMP1) using HepaRG (AID 2283658; active means hit-call score of the fitted dose curve at least 0.9, where 1 is the maximum; inactive means score below 0.9); details: mRNA level, 48 h; actives raise or lower the signal
Procedure, shortened: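 Bidirectional concentration-response fitting relative to 0.5% DMSO gives the endpoint, derived from MMP1 mRNA levels (qRT-PCR) in human HepaRG cells treated 48 h with chemicals up to 100 uM.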

[20] = read-out: kallikrein-3 (KLK3), KLK3 (gene 354); assay: LTEA_HepaRG_KLK3: Life Technologies and Expression Analysis (LTEA) Assay for kallikrein-3 (KLK3) using HepaRG (AID 2283652; active means hit-call score of the fitted dose curve at least 0.9, where 1 is the maximum; inactive means score below 0.9); details: mRNA level, 48 h; actives raise or lower the signal
Procedure, shortened: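 Differentiated human HepaRG cells in serum-free induction medium exposed 48 h in duplicate, eight-point half-log series from 100 uM in 0.5% DMSO. KLK3 mRNA by qRT-PCR, normalised to ACTB, GAPDH, POLR2A; bidirectional fit versus DMSO.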

Measured: AC50

Broad substrate specificity ATP-binding cassette transporter ABCG2 (Homo sapiens), sequence (Q9UNQ0 whole entry, looked up): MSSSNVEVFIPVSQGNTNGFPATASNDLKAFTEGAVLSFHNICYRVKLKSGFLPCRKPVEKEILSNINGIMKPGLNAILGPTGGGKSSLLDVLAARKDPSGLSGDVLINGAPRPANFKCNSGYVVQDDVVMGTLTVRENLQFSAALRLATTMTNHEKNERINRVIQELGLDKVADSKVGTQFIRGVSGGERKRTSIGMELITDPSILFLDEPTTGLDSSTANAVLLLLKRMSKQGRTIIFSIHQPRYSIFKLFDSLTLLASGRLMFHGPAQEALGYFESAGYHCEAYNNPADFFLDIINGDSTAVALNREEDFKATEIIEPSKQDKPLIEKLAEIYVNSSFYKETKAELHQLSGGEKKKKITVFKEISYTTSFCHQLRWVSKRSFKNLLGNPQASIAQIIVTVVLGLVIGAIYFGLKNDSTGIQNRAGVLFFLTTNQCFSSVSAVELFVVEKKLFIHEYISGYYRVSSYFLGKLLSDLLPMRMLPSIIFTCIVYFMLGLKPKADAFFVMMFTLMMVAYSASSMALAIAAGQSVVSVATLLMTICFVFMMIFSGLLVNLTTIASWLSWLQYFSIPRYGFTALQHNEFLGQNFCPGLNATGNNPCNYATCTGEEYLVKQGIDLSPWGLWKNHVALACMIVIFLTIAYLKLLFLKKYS

C=C(C)[C@H]1Cc2c(ccc3c2O[C@@H]2COc4cc(OC)c(OC)cc4[C@@H]2C3=O)O1
not listed: [15] | [16] | [17] | [18] | [19] | [20]
inactive: all other assays above

COP(=O)(OC)C(O)C(Cl)(Cl)Cl (stereo unspecified)
not listed: [11] | [16] | [17] | [18] | [19] | [20]
inactive: all other assays above

Nc1c(Cl)cc([N+](=O)[O-])cc1Cl
active: [1] 9.62 µM | [2] 31.1 µM | [3] 31.4 µM | [4] 36.4 µM | [5] 43.1 µM | [6] 46.3 µM | [8] 42.1 µM | [9] 39.1 µM | [10] 10.8 µM | [13] 34.7 µM | [16] 34.5 µM
inactive: [7] | [12] | [14] | [15]

CN(C)C(=O)Nc1cccc(C(F)(F)F)c1
not listed: [18] | [19] | [20]
inactive: all other assays above

C#CCC1=C(C)C(OC(=O)C2C(C=C(C)C)C2(C)C)CC1=O (stereo unspecified)
not listed: [13] | [14] | [18] | [19] | [20]
inactive: all other assays above

CN(C)NC(=O)CCC(=O)O
not listed: [11] | [16] | [18] | [19] | [20]
inactive: all other assays above

CCOP(=O)(NC(C)C)Oc1ccc(SC)c(C)c1 (stereo unspecified)
inactive: [4] | [7] | [9] | [10] | [12] | [13] | [14]
active: [1] 14.6 µM | [2] 20.9 µM | [3] 21.6 µM | [5] 25.6 µM | [6] 61.8 µM | [8] 16.9 µM | [16] 2.72 µM

CC1=NNC(=O)N(/N=C/c2cccnc2)C1
active: [16] 20 µM
not listed: [10] | [18] | [19] | [20]
inactive: all other assays above

CCCCOC(=O)c1ccccc1C(=O)O
not listed: [11] | [14] | [18] | [19] | [20]
inactive: all other assays above

CCOC(=O)CC(SP(=O)(OC)OC)C(=O)OCC (stereo unspecified)
active: [1] 12.1 µM | [18] 10.1 µM
not listed: [11] | [15] | [20]
inactive: all other assays above

CNC(=O)ON=C(SC)C(=O)N(C)C
not listed: [11] | [16] | [18] | [19] | [20]
inactive: all other assays above

C[N+]1(C)CCCCC1
not listed: [11] | [18] | [19] | [20]
inactive: all other assays above

COc1ccc(C(=CC(=O)N2CCOCC2)c2ccc(Cl)cc2)cc1OC
inactive: [7] | [10] | [17] | [15]
active: [1] 16.4 µM | [2] 35.4 µM | [3] 43.7 µM | [4] 42.6 µM | [5] 34.2 µM | [6] 40.9 µM | [8] 45.5 µM | [9] 37.3 µM | [12] 63.3 µM | [13] 51.4 µM

Cc1ccn2nc(S(=O)(=O)Nc3c(F)cccc3F)nc2n1
not listed: [11] | [18] | [19] | [20]
inactive: all other assays above

C[Si](Cn1cncn1)(c1ccc(F)cc1)c1ccc(F)cc1
inactive: [10] | [12] | [17] | [15]
active: [1] 46.9 µM | [2] 12 µM | [3] 13.4 µM | [4] 12.7 µM | [5] 9.78 µM | [6] 47 µM | [7] 47.7 µM | [8] 20.9 µM | [9] 36 µM | [13] 11 µM | [16] 20 µM

CNC(=O)Oc1cccc2c1OC(C)(C)O2
active: [16] 2.94 µM
not listed: [11] | [15]
inactive: all other assays above
